Hits are enriched below; roughly 19% of the tested compounds scored in any of these assays.
TGFb inhibitor = qHTS for Inhibitors of TGF-b. HepG2 CAGA-GFP TGF-b/SMAD3 reporter, GFP fluorescence, 18 h; TGF-beta stimulated, 500 pg/mL final. Potency, µM (series often up to 46.1 µM), most hits filed as inhibitors. hit rate 1.2% among 410,000; further: nearly all actives have a fitted effect of over 65% in size
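HEPG2 CAGA-GFP cells (1000/well, DMEM with 1% FBS) were pre-incubated 2 h at 37 degrees C, given compound by pin tool, then stimulated with TGF-beta at 500 pg/mL final for 18 h before per-cell GFP fluorescence imaging.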
IL-1B inflam inh = qHTS for Inhibitors of Inflammasome Signaling: IL-1-beta AlphaLISA Primary Screen; THP-1 LPS/ATP IL-1B secretion, AlphaLISA, 16 h; stronger effect = lower value; activity change, % at 57.5 µM; hit rate 4.7% among 360,000; in the data active means activity change below about -50%; inconclusive means mostly about -30% to -49%
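Secreted IL-1B measured by AlphaLISA bead assay after 16 h compound exposure of THP-1 cells; compounds (final up to 57.5 uM) added 1 h before LPS (250 ng/mL) and ATP (1.25 mM) stimulation; lower signal means less secretion.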
HepG2 viability = qHTS for Inhibitors of TGF-b: Cytotox Counterscreen | hit rate 0.76% among 410,000 | Potency, µM (series often up to 46.1 µM), most hits filed as cytotoxic | HepG2 CAGA-GFP viability, ATP luminescence, 18 h | AID 588856, 2011
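HepG2 CAGA-GFP cells (1000/well, DMEM with 1% FBS) received compound, then TGF-beta at 500 pg/mL final, and were incubated 18 hours at 37 degrees C. Viability was read by CellTiter-Glo luminescence. Media-only wells were set as complete cell-killing and DMSO as no toxicity.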
TDP1 block = qHTS Assay for Inhibitors of Tyrosyl-DNA Phosphodiesterase (TDP1); Tyrosyl-DNA phosphodiesterase 1 (Homo sapiens), Q9NUW8; recombinant TDP1, AlphaScreen DNA substrate cleavage; Potency, µM (top dose mostly 130 µM), most hits filed as inhibitors; hit rate 0.28% among 350,000; AID 485290, 2010; further: nearly all actives have a fitted effect of over 40% in size
Target sequence (Q9NUW8 whole entry, looked up): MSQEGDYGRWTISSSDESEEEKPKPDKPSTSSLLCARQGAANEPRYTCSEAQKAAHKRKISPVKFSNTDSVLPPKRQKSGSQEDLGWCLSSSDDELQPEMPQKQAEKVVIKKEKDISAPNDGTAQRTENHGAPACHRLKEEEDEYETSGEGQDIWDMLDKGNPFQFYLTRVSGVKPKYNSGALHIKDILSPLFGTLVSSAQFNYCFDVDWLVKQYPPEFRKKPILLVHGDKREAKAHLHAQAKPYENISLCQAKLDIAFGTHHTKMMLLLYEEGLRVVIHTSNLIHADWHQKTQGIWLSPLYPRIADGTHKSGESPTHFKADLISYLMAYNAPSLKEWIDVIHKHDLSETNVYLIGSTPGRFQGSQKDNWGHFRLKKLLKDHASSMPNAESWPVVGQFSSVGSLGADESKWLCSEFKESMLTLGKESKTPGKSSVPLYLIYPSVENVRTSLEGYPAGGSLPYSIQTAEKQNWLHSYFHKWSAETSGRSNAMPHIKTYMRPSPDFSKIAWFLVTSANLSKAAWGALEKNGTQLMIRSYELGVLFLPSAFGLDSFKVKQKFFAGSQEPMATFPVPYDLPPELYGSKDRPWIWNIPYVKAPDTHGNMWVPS
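E. coli-derived human Tdp1, 1 nM final. Cpd preinc 15 min RT; substrate 15 nM final, 5 min RT; AS bead mix 10 ug/ml final, 10 min RT. Signal loss = tyrosine-FITC cleavage. No-enzyme wells = max signal.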
DT40 TDP1 CPT = qHTS for Inhibitors of human tyrosyl-DNA phosphodiesterase 1 (TDP1): qHTS in cells in presence of CPT | hit rate 12% among 420,000 | chicken DT40 Tdp1-/-;hTDP1 cells + 20 nM CPT, ATP luminescence, 48 h | Potency, µM (titrated, usually from 46.2 µM), actives largely listed as inhibitors; further: nearly all actives have a fitted effect of over 55% in size
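Chicken DT40 Tdp1-/- cells complemented with human TDP1, 400 cells/well, exposed to compounds plus 20 nM camptothecin for at least 48 h at 37 C; viability read as ATP content by CellTiter-Glo luminescence.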
TDP1 cell noCPT = qHTS for Inhibitors of human tyrosyl-DNA phosphodiesterase 1 (TDP1): qHTS in cells in absence of CPT. AID 686978, 2013. hit rate 15% among 420,000. DT40 Tdp1-/- hTDP1 cells, no CPT, ATP luminescence, 48 h. Potency, µM (top dose mostly 46.2 µM), usual class: inhibitors; further: nearly all actives have a fitted effect of over 55% in size
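DT40 Tdp1-/-;hTDP1 cells, no CPT (DMSO vehicle only), 400 cells/well; compounds pin-transferred; ≥48 hr, 37 °C; CellTiter-Glo 30 min RT dark, luminescence read.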
A number is an active result; – = inactive; ? = inconclusive; · = not tested or not shown; ! = a repeat was not active; [ ] = remark or other dose. Unless noted, the call rests on the fitted dose curve; in most records, active means well fitted curve in the direction sought with a large enough effect; inconclusive means small, poorly fitted or top-dose-only effect, or another doubt; inactive means no such curve, though single readings can be large; an effect the other way counts as inactive or inconclusive.

SMILES | TGFb inhibitor | IL-1B inflam inh | HepG2 viability | TDP1 block | DT40 TDP1 CPT | TDP1 cell noCPT
CCOC(=O)c1c(C)[nH]c(C)c1S(=O)(=O)NCC(=O)Nc1cccc(Cl)c1 | ? | · | – | – | ? | –
O=C(c1cnccn1)N1CCC2(CC1)CN(c1cccc(-c3ccccc3)c1)C2 | · | · | · | · | 18µM | ?
CC(C)(C)c1ccc(C(=O)Nc2ccc(C=C(C#N)C#N)cc2)cc1 | – | – | – | – | 16µM | 12µM
Cc1cccc(C)c1NC(=S)N/N=C/c1c(Cl)cccc1Cl | – | – | – | – | ? | 21µM
COc1ccc(S(=O)(=O)c2cnc3ccc(OC)cc3c2N2CCC3(CC2)OCCO3)cc1 | – | ? | – | – | 8.2µM | 3.3µM
Cn1nnnc1SCC1=C(C(=O)O)N2C(=O)[C@@H](NC(=O)[C@H](O)c3ccccc3)[C@H]2SC1 | – | – | – | 16µM | – | ?
CCCC(=O)NC(=S)Nc1ccccc1C(F)(F)F | – | – | – | – | – | –
CCN(CC)S(=O)(=O)c1ccc(OC)c(NC(=O)c2cccc(C)c2[N+](=O)[O-])c1 | ? | ? | – | – | ? | –
CC(C)[C@H]1COCCS(=O)(=O)N1Cc1ccccc1 | – | – | – | · | ? | 10µM!
Cc1c(N2C(=O)/C(=C\C3CC=CCC3)SC2=S)c(=O)n(-c2ccccc2)n1C (stereo not drawn) | – | -101 | – | – | ? | ?
CC(=O)COc1ccc2c(-c3ccccc3)cc(=O)oc2c1C | – | – | – | · | – | ?
COc1ccc(S(=O)(=O)Oc2ccc3c(c2)O/C(=C\c2cccnc2)C3=O)cc1 | – | – | – | – | ? | 14.6µM
Cc1cccc(N(C(=O)Cn2nnc3ccccc32)C(C(=O)NC(C)(C)C)c2ccsc2)c1C (stereo not drawn) | – | – | – | – | ? | 16µM
O=C(N[C@@H](Cc1ccccc1)C(=O)N1CCC2(CC1)NCCc1[nH]cnc12)c1cccc(Br)c1 | ? | ? | – | – | 10µM | 6.5µM
O=C1OC(c2ccccc2)=C/C1=C/N1CCOCC1 | – | – | – | – | ? | 16µM
COc1ccc(-c2nn(C)c3sc(C(=O)Nc4cccc(F)c4)cc23)cc1OC | – | · | – | – | 14.6µM | 10.3µM
Cc1c(C#N)c(N=CN(C)C)c(C(=O)c2ccccc2)n1-c1ccc(Br)cc1 | – | – | – | – | 18.4µM | ?
CC1CN(C(=O)CSc2nc(N)cc(N)n2)CC(C)O1 (stereo not drawn) | – | – | – | – | – | –
NC(=O)C1CCN(c2nc(-c3ccccc3)nc3ccccc23)CC1 | – | -54 | – | – | – | –
COC(=O)[C@@]1(Cc2ccc(F)cc2)[C@H]2c3cc(C(=O)N(C)C)n(C)c3C[C@H]2CN1C(=O)c1ccccc1 | · | – | · | – | ? | ?
CC(Oc1ccc(Br)cc1)C(=O)N(C)CC(=O)Nc1ccc(N2CCOCC2)cc1 (stereo not drawn) | – | – | – | · | – | –
O=C(CSCc1ccccc1)Nc1cccc(F)c1 | – | – | – | – | 7.3µM | ?
CN(CC(=O)Nc1cccc(F)c1)C(=O)c1ccccc1CCc1ccccc1 | – | – | – | – | 15µM | 21µM
Nc1nc(SCc2ccc(Br)cc2)c2ncn(C3OC(CO)C(O)C3O)c2n1 (stereo not drawn) | – | – | – | · | – | ?
Cc1ccc(CSc2oc(-c3ccco3)nc2S(=O)(=O)c2ccc(Cl)cc2)cc1 | – | · | – | – | ? | ?
SMILES | TGFb inhibitor | IL-1B inflam inh | HepG2 viability | TDP1 block | DT40 TDP1 CPT | TDP1 cell noCPT
COc1ccc(O[C@H]2C=C[C@@H](c3ccccc3)O[C@H]2CO/N=C(/C)CCC(=O)OC[C@@H]2O[C@H](c3ccccc3)C=C[C@@H]2Oc2ccc(OC)cc2)cc1 | · | · | · | –[21 µM] | · | ·
CC(C)C(NC(=O)c1ccccc1)C(=O)OCn1nnc2ccccc2c1=O (stereo not drawn) | – | – | – | – | – | –
CCCOc1ccc(F)cc1-c1cc(C(=O)Nc2ccc(C(C)C)cc2)[nH]n1 | ? | – | – | · | ? | 26µM
CN(C)c1ccc(C(C(=O)NC2CCCC2)N(C(=O)c2csnn2)C2CC2)cc1 (stereo not drawn) | – | – | – | · | – | –
Cc1ccc(C)c(NC(=O)C(OC(=O)c2ccc(CO)cc2)c2ccccc2)c1 (stereo not drawn) | – | – | – | – | – | –
CCOc1ccc(CCNS(=O)(=O)c2c(C)nc3sc(C)cn3c2=O)cc1OCC | – | · | – | – | – | –
CCOC(=O)c1c(NC(=O)CN2CCCc3ccccc32)sc(C)c1C | – | – | – | – | ? | ?
COC(=O)CC1(C(=O)OC)Oc2ccccc2C(=O)N1c1ccc(F)cc1F (stereo not drawn) | – | – | – | · | – | ?
O=C(CCN1C(=O)/C(=C\c2cccc(Br)c2)SC1=S)NCCCN1CCOCC1 | – | – | – | – | ? | ?
O=C(NC1CC(=O)N(c2ccc(F)cc2)C1)c1ccc(S(=O)(=O)N2CCOCC2)cc1 (stereo not drawn) | – | · | – | ? | – | –
Cc1cccc(N2CCN(C(=O)C3CCCN(C(=O)c4cc5sccc5n4C)C3)CC2)c1C (stereo not drawn) | ? | · | – | – | 23µM | 23µM
O=c1c2ccccc2ncn1-c1ccc(Cl)c(Cl)c1 | – | – | – | – | – | –
COc1cccc(NS(=O)(=O)c2ccc3[nH]cc(C(=O)NCCc4ccc(C)cc4)c(=O)c3c2)c1 | – | · | – | · | 15µM | 16µM
CCc1ccc(NC(=O)Cn2c(=O)n(Cc3ccco3)c(=O)c3cccnc32)cc1 | – | · | – | – | – | –
O=C(CSc1ccc(-c2ccncc2)nn1)c1ccc(Cl)cc1 | – | – | – | – | – | –
CNC[C@H]1Oc2ccc(NC(=O)C3CCCCC3)cc2CC(=O)N([C@H](C)CO)C[C@@H]1C | – | – | – | – | – | –
Cc1cc(C)cc(NC(=O)CSc2oc(-c3ccco3)nc2S(=O)(=O)c2ccc(Cl)cc2)c1 | – | · | – | – | 23µM | ?
CC1(C)Cc2c(ccc3ccccc23)C2=C(C(=O)N3CCCC3)C(=O)C(=O)N21 | ? | – | – | – | 8.2µM | 8.2µM
Cc1cccc(/C=C\c2ccccc2)n1 | · | · | · | – | ? | –
CCCCC[C@@H](C)N1C[C@@H](COCc2ccccc2)Oc2cc(N3CC[C@H](N(C)C)C3)ccc2S1(=O)=O | · | -73.1 | · | · | ? | 18.4µM
CC(N)c1csc(Nc2nncc3ccccc23)n1 (stereo not drawn) | – | -70 | – | · | ? | ?
